Compounds without any hit were thinned out: in the full panel of roughly 79,000, 15% have a hit. The source made the active and inactive calls. No stated cut-off is given here; in the data, active means growth inhibition above about 70%; inactive means the rest.
Columns and labels:
[1] = NCI Yeast Anticancer Drug Screen. Data for the mec2-1 strain (AID 157); settings: S. cerevisiae mec2-1 strain, active compounds read high
Method in brief: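 Compounds were applied to mec2-1 yeast cells. Their growth was then compared with that of vehicle-treated cultures to give growth inhibition.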

[2] = NCI Yeast Anticancer Drug Screen. Data for the sgs1 mgt1 strain (AID 161);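 further: 0% = growth of cultures given vehicle only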; settings: S. cerevisiae sgs1 mgt1 strain, active compounds read high
Method in brief: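 Growth of a repair-deficient yeast mutant was monitored after compound treatment and expressed as inhibition relative to vehicle-treated cultures.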

[3] = NCI Yeast Anticancer Drug Screen. Data for the CLN2oe strain (AID 163);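 further: 0% = growth of vehicle-only control cultures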; settings: S. cerevisiae CLN2oe strain, active compounds read high
Method in brief: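 Cells of an engineered yeast line with disturbed cell-cycle regulation are treated with compound. Inhibition of growth is then calculated relative to the vehicle-treated reference.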

[4] = NCI Yeast Anticancer Drug Screen. Data for the cln2 rad14 strain (AID 165);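 further: 0% = growth equal to vehicle treated cultures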; settings: S. cerevisiae cln2 rad14 strain, active compounds read high
Method in brief: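 Strain: cln2 rad14 yeast, altered in cell cycle control and DNA damage repair. Read-out: growth inhibition vs vehicle.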

[5] = NCI Yeast Anticancer Drug Screen. Data for the bub3 strain (AID 167); settings: S. cerevisiae bub3 mutant strain, active compounds read high
Method in brief: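 Part of a panel of yeast mutants defective in DNA damage repair or cell cycle regulation. Each strain is grown with compound, and inhibition is calculated relative to solvent-treated cultures.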

[6] = NCI Yeast Anticancer Drug Screen. Data for the wt2 strain (AID 169);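 further: 0% = growth of vehicle-treated yeast cultures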; settings: S. cerevisiae wt2 strain growth inhibition, active compounds read high
Method in brief: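 Growth of compound-treated yeast is measured and expressed as inhibition relative to vehicle-only controls.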

[7] = NCI Yeast Anticancer Drug Screen. Data for the mlh1 strain (AID 171);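 further: 0% = growth of vehicle-treated control cultures of the same strain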; settings: S. cerevisiae mlh1 strain growth inhibition, active compounds read high
Method in brief: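 Test agents were incubated with yeast bearing a defined DNA damage repair or cell cycle control alteration; values are growth inhibition normalised to vehicle-treated cultures.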

[8] = NCI Yeast Anticancer Drug Screen. Data for the sgs1 strain (AID 173);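 further: 0% = growth of vehicle-only control cultures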; settings: S. cerevisiae sgs1 mutant, active compounds read high
Method in brief: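 Strain with an altered DNA repair or cell cycle pathway exposed to compound. Growth then measured. Value = inhibition versus vehicle control.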

[9] = NCI Yeast Anticancer Drug Screen. Data for the mlh1 rad18 strain (AID 175); settings: S. cerevisiae mlh1 rad18 strain growth inhibition, active compounds read high
Method in brief: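 A repair-deficient yeast strain is exposed to test compound, and growth is scored relative to vehicle-treated controls.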

[10] = NCI Yeast Anticancer Drug Screen. Data for the rad52 strain (AID 147);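 further: 0% = growth of vehicle-treated control cultures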; settings: S. cerevisiae rad52 mutant growth inhibition, active compounds read high
Method in brief: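 Growth of repair-deficient yeast cells was compared between compound-treated and vehicle-treated cultures to give percent inhibition.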

[11] = NCI Yeast Anticancer Drug Screen. Data for the wt1 strain (AID 149);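 further: 0% = growth of vehicle-treated wt1 cultures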; settings: S. cerevisiae wt1 strain (SPY 50644) growth inhibition, active compounds read high
Method in brief: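 The wt1 strain was treated with compounds, and growth was compared with vehicle-treated cultures to give inhibition.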

[12] = NCI Yeast Anticancer Drug Screen. Data for the rad50EPP+ strain (AID 151);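 further: 0% = growth of vehicle-treated control cultures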; settings: S. cerevisiae rad50 mutant strain, active compounds read high
Method in brief: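 Measured: growth inhibition of rad50EPP+ yeast. Reference: vehicle-treated controls. Screen uses strains with defined genetic alterations in DNA damage repair or cell cycle control.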

[13] = NCI Yeast Anticancer Drug Screen. Data for the mgt1 strain (AID 153); settings: S. cerevisiae mgt1 mutant growth inhibition, active compounds read high
Method in brief: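 Compounds were applied to mgt1 mutant yeast, and growth was then compared against vehicle-treated control cultures to give percent inhibition.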

[14] = NCI Yeast Anticancer Drug Screen. Data for the rad50 strain (AID 155);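 further: 0% = growth of vehicle-only cultures of the same strain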; settings: S. cerevisiae rad50 strain growth inhibition, active compounds read high
Method in brief: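 Cells are treated with compound, grown, and their growth is then scored against vehicle-only cultures of the same repair-deficient yeast strain.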

[15] = NCI Yeast Anticancer Drug Screen. Data for the rad14 strain (AID 159);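 further: 0% = growth of vehicle-treated control cultures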; settings: S. cerevisiae rad14 strain growth inhibition, active compounds read high
Method in brief: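 Readout: yeast growth inhibition, referenced to vehicle-only cultures. Strain bears a defined alteration in DNA damage repair.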

[16] = NCI Yeast Anticancer Drug Screen. Data for the rad18 strain (AID 177); settings: S. cerevisiae rad18 mutant growth inhibition, active compounds read high
Method in brief: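 DNA-repair-defective yeast; compound treatment; growth inhibition scored against vehicle.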

[17] = at 5.0 µM (retest, dose inferred, filed as 0.5)
[18] = at 50.0 µM (retest, dose inferred, filed as 5.0)

Measured: growth inhibition

C1=CCN([B-](c2ccccc2)[C+]2CCCCC2)C=C1
inactive: [1]; [17] -4% | [1]; at 11.0 µM 4% | [2]; [17] -5% | [3]; at 1.2 µM -6% | [3]; at 3.7 µM -6% | [3]; at 11.0 µM 1% | [3]; at 33.0 µM 32% | [4]; [17] -1% | [4]; [18] 18% | [4]; at 50.0 µM 2.1% | [5]; at 1.2 µM 2% | [5]; at 3.7 µM -1% | [5]; [17] 1% | [5]; at 11.0 µM 4% | [5]; [18] 15% | [5]; at 50.0 µM -11.4% | [6]; at 1.2 µM -1% | [6]; at 3.7 µM 7% | [6]; at 11.0 µM 3% | [7]; at 1.2 µM -1% | [7]; at 3.7 µM -2% | [7]; at 11.0 µM -1% | [8]; at 1.2 µM -2% | [8]; at 3.7 µM -2% | [8]; at 11.0 µM 6% | [9]; [17] 0%
active: [1]; at 33.0 µM 76% | [1]; [18] 96% | [1]; at 50.0 µM 98.7% | [1]; at 100.0 µM 99% | [2]; [18] 92% | [2]; at 50.0 µM 99.2% | [3]; at 100.0 µM 95% | [5]; at 33.0 µM 80% | [5]; at 100.0 µM 97% | [6]; at 33.0 µM 94% | [6]; at 100.0 µM 98% | [7]; at 33.0 µM 75% | [7]; at 100.0 µM 99% | [8]; at 33.0 µM 92% | [8]; at 100.0 µM 99% | [9]; [18] 96% | [9]; at 50.0 µM 96.5%

O=S(=O)(c1ccccc1)N1CN2CN(C1)CN(S(=O)(=O)c1ccccc1)C2
inactive: [10]; at 1.2 µM -10% | [10]; at 3.7 µM -2% | [10]; at 11.0 µM -15% | [10]; at 33.0 µM -8% | [10]; at 100.0 µM -5% | [11]; at 1.2 µM -3% | [11]; at 3.7 µM 14% | [11]; at 11.0 µM 17% | [11]; at 33.0 µM 11% | [11]; at 100.0 µM 16% | [12]; at 1.2 µM -18% | [12]; at 3.7 µM -15% | [12]; at 11.0 µM -15% | [12]; at 33.0 µM -12% | [12]; at 100.0 µM -10% | [13]; at 1.2 µM 0% | [13]; at 3.7 µM 7% | [13]; at 11.0 µM 5% | [13]; at 33.0 µM 7% | [13]; at 100.0 µM 6% | [14]; at 1.2 µM -4% | [14]; at 3.7 µM -7% | [14]; [17] 24% | [14]; at 11.0 µM -10% | [14]; at 33.0 µM -12% | [14]; [18] 38% | [14]; at 50.0 µM -11.5% | [14]; at 100.0 µM -11% | [1]; at 1.2 µM -2% | [1]; at 3.7 µM -6% | [1]; [17] 26% | [1]; at 11.0 µM -19% | [1]; at 33.0 µM 0% | [1]; at 50.0 µM -28% | [1]; at 100.0 µM -10% | [15]; at 1.2 µM -16% | [15]; at 3.7 µM -16% | [15]; at 11.0 µM -30% | [15]; at 33.0 µM -24% | [15]; at 100.0 µM -26% | [3]; at 1.2 µM 1% | [3]; at 3.7 µM -4% | [3]; at 11.0 µM -6% | [3]; at 33.0 µM 13% | [3]; at 100.0 µM -7% | [4]; [17] 44% | [4]; [18] 52% | [4]; at 50.0 µM -16.4% | [5]; at 1.2 µM -13% | [5]; at 3.7 µM -16% | [5]; [17] 25% | [5]; at 11.0 µM -25% | [5]; at 33.0 µM 3% | [5]; [18] 31% | [5]; at 50.0 µM -29.2% | [5]; at 100.0 µM -21% | [6]; at 1.2 µM -9% | [6]; at 3.7 µM 9% | [6]; at 11.0 µM -14% | [6]; at 33.0 µM -5% | [6]; at 100.0 µM 5% | [7]; at 1.2 µM -16% | [7]; at 3.7 µM -18% | [7]; at 11.0 µM -23% | [7]; at 33.0 µM -18% | [7]; at 100.0 µM -21% | [8]; at 1.2 µM -21% | [8]; at 3.7 µM -19% | [8]; at 11.0 µM -23% | [8]; at 33.0 µM -24% | [8]; at 100.0 µM -19% | [9]; [17] 40% | [9]; [18] 30% | [9]; at 50.0 µM -3.75%
active: [1]; [18] 79%

O=CC1(F)CC1(c1ccccc1)c1ccccc1 (stereo unspecified)
active: [10]; at 100.0 µM 81% | [11]; at 100.0 µM 73% | [13]; at 100.0 µM 87% | [14]; at 100.0 µM 94% | [1]; at 100.0 µM 87% | [15]; at 100.0 µM 80% | [5]; at 100.0 µM 89% | [6]; at 100.0 µM 98% | [7]; at 100.0 µM 94% | [8]; at 100.0 µM 98% | [16]; at 100.0 µM 94%
inactive: [10]; at 1.2 µM -2% | [10]; at 3.7 µM -4% | [10]; at 11.0 µM -2% | [10]; at 33.0 µM 1% | [11]; at 1.2 µM -1% | [11]; at 3.7 µM -1% | [11]; at 11.0 µM -4% | [11]; at 33.0 µM -1% | [12]; at 1.2 µM -1% | [12]; at 3.7 µM 0% | [12]; at 11.0 µM 5% | [12]; at 33.0 µM 10% | [12]; at 100.0 µM 17% | [13]; at 1.2 µM -2% | [13]; at 3.7 µM -7% | [13]; at 11.0 µM -2% | [13]; at 33.0 µM 0% | [14]; at 1.2 µM 0% | [14]; at 3.7 µM -46% | [14]; [17] -3% | [14]; at 11.0 µM 18% | [14]; at 33.0 µM 5% | [14]; [18] 17% | [14]; at 50.0 µM 27.8% | [1]; at 1.2 µM -3% | [1]; at 3.7 µM -3% | [1]; [17] 6% | [1]; at 11.0 µM -2% | [1]; at 33.0 µM 4% | [1]; [18] 21% | [1]; at 50.0 µM 21% | [15]; at 1.2 µM 0% | [15]; at 3.7 µM 1% | [15]; at 11.0 µM 2% | [15]; at 33.0 µM 7% | [2]; [17] -2% | [2]; [18] 53% | [2]; at 50.0 µM 55.6% | [4]; [17] -1% | [4]; [18] 2% | [4]; at 50.0 µM 23.8% | [5]; at 1.2 µM -2% | [5]; at 3.7 µM -4% | [5]; [17] -3% | [5]; at 11.0 µM -6% | [5]; at 33.0 µM -4% | [5]; [18] 11% | [5]; at 50.0 µM 5.65% | [6]; at 1.2 µM -1% | [6]; at 3.7 µM 6% | [6]; at 11.0 µM -2% | [6]; at 33.0 µM 2% | [7]; at 1.2 µM -2% | [7]; at 3.7 µM -3% | [7]; at 11.0 µM -3% | [7]; at 33.0 µM 2% | [8]; at 1.2 µM -2% | [8]; at 3.7 µM -1% | [8]; at 11.0 µM 3% | [8]; at 33.0 µM 22% | [9]; [17] -1% | [9]; [18] 14% | [9]; at 50.0 µM 14.2% | [16]; at 1.2 µM -6% | [16]; at 3.7 µM 2% | [16]; at 11.0 µM 3% | [16]; at 33.0 µM 13%
